Screening data: PubChem, National Center for Advancing Translational Sciences (NCATS)
Pf growth 48h = inhibits P. falciparum growth in the first generation, 48 h; P. falciparum luciferase growth in erythrocytes, 48 h; Potency, µM (top dose mostly 28.7 µM), inactives show at the top dose activity change, negative = inhibition, hits mostly inhibitors; 5.9% of 310,000 active; AID 504832; note: potency is the fitted concentration of half-maximal effect; % is set by controls: 0 for no effect and ±100 for the full control effect
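Erythrocytes infected with P. falciparum carrying an integrated firefly luciferase reporter (2% hematocrit, 0.1% parasitemia final) were exposed to compounds in RPMI 1640 with 0.5% Albumax at 37 C, 5% CO2. Growth inhibition was scored as reduced luminescence.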
Giardia FBPA inh = Giardia lamblia aldolase inhibition; purified Giardia FBPA; Potency, µM (series often up to 59.6 µM), inactives show at the highest dose activity, negative = inhibition, most hits filed as inhibitors; 0.71% of 290,000 active; AID 2451; note: potency is the fitted concentration of half-maximal effect; % is set by controls: 0 for no effect and ±100 for the full control effect; nearly all actives have a fitted effect of over 55% in size
Target sequence (A8B2U2 whole entry, looked up): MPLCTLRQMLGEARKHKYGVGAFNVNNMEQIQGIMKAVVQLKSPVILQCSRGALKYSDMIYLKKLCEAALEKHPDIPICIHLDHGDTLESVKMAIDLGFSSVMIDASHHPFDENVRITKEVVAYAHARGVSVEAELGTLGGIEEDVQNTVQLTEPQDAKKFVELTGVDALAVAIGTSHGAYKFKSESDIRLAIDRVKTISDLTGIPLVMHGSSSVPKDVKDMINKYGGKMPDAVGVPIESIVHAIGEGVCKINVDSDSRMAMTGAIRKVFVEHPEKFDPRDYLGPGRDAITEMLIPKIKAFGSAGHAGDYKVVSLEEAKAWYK
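Giardia FBPA (40 nM reagent) was preincubated 10 min at RT with compound (up to 57.5 uM final), then substrate plus GAPDH/TPI/NAD/arsenate coupling system with diaphorase/resazurin was added; resorufin fluorescence (525/598 nm) was read after 20 min.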
Pf growth 96h = P. falciparum growth inhibition at 96 hour, primary screen for plastid delayed-death inhibitors; P. falciparum luciferase reporter growth, 96 h; Potency, µM (highest dose often 28.7 µM), without a hit: top-dose activity change, negative = inhibition, hits mostly inhibitors; 6.9% of 320,000 active; note: potency is the fitted concentration of half-maximal effect; % is set by controls: 0 for no effect and ±100 for the full control effect
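Cell-based qHTS: luciferase-tagged P. falciparum in erythrocytes (2% hematocrit, 0.05% parasitemia final) incubated with compounds for 96 hours, 37 C, 5% CO2; luciferase detection reagent then added and luminescence measured.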
Shiga inhibitor = blocks Shiga toxin action in Vero cells; Vero cells, Shiga toxin protein synthesis inhibition reporter; inhibition, % at 38.7 µM; 9.2% of 290,000 active; AID 2315; in the data active = inhibition mostly above about 28%, no sharp cut-off; inactive = mostly below about 43%; note: 0% is about no effect
NS1 inh = inhibitors of influenza NS1 protein function; Potency, µM (doses to about 46.1 µM), inactives show at the top dose activity, positive = more growth; 0.4% of 270,000 active; AID 2326; calls by dose curve; note: potency is the fitted concentration of half-maximal effect; actives are rising curves; nearly all actives have a fitted effect of over 50% in size
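OD600 was taken as the measure of yeast growth restored by compound in an NS1-expressing S. cerevisiae strain. Cells had been washed out of glucose medium and diluted 1:100 into galactose -URA medium, pH 6.0.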
Cycloheximide cs = affects cycloheximide protein synthesis inhibition readout, counter-screen; 12% of 300,000 active; max response, %; cell reporter, cycloheximide protein synthesis inhibition counterscreen; AID 2314; in the data active = max response mostly above about 13%, no sharp cut-off; inactive = mostly below about 14%; note: read at 38.3 µM for the half of the compounds with a filed dose; 0% is about no effect
Numbers without * were called inactive; i = inactive; ? = inconclusive; . = not tested or not shown; [ ] = dose if it differs, or a comment. Sampled rows, rich in hits. Any-hit rate of the full collection: about 21%. Unless noted, calls come from the whole dose curve; as a rule, active = well fitted curve in the direction sought with a large enough effect; inconclusive = small, poorly fitted or top-dose-only effect, or another doubt; inactive = no such curve, though single readings can be large; an effect the other way counts as inactive or inconclusive.

SMILES | Pf growth 48h | Giardia FBPA inh | Pf growth 96h | Shiga inhibitor | NS1 inh | Cycloheximide cs
CCC(C)NC(=O)c1cc(-c2ccccc2O)on1 (stereo not given) | . | -3% | ? | 84* | -13% | 52*
COC(=O)c1nn(-c2ccc3c(c2)CCN3C(C)=O)cc1O | 1.3µM* | . | 33% | -36 | 3% | -11
COc1ccc(NC(=O)CSc2nnc(Cc3ccc(C)cc3)c(=O)n2N)cc1OC | -2% | . | 0% | . | . | .
O=C(CCCOc1ccccc1)Nc1ccc2c(c1)OCCO2 | 100% | 2% | -4% | 65 | -5% | 48*
Clc1ccccc1/C=C/c1nc(-c2ccccn2)no1 | 2.1µM* | 0% | 67% | -16 | -6% | -1
Cc1cccc(-c2noc(CCC(=O)NC3CCCCC3)n2)c1 | -27% | . | -4% | -30 | -29% | 12
CCN1CCN(c2ccc(S(=O)(=O)N3CCCCC3)cc2NC(=O)c2ccc([N+](=O)[O-])s2)CC1 | 4.7µM* | . | 1.7µM* | . | . | .
COc1ccc(CNc2ccc(C)cc2)cc1Br | 27% | -6% | 30% | 43* | 13% | 23*
COc1ccc2[nH]c3c(=S)nc[nH]c3c2c1 | 57% | -17% | 4% | 31 | 2% | 9
COc1ccccc1-c1c(C#N)c(N)nc2c1CCc1ccccc1-2 | 12µM* | -25% | 23% | 4 | -23% | 6
COc1ccc(/C=C(\C#N)C(=O)Nc2cc(S(=O)(=O)N3CCCCC3)ccc2N2CCCCC2)cc1 | ? | 1% | 8.3µM* | -2 | ? | -2
C[C@@H](O)CCC[C@H](O)/C=C/[C@@H]1[C@@H](C/C=C\CCCC(=O)O)[C@@H](O)C[C@H]1O | . | 0% | . | . | . | .
COc1ccc(-n2cnc3cc(C(=O)N4CCC5(CC4)OCCO5)ccc32)cc1 | ? | 0% | ? | 18 | . | 2
FC(F)Sc1nc2ccccc2[nH]1 | 21% | -14% | 28% | -2 | 1% | 0
CCc1nnc(NC(=O)C(NC(=O)c2ccccc2Cl)C(C)C)s1 (stereo not given) | 15% | -7% | 3% | 15 | . | 1
C/C(=N\NC(=O)c1cccs1)c1ccc2c(c1)OCO2 | 0% | -1% | 16% | 117* | -10% | 64*
CC(C)(C)C1CCC(=NNc2nc3ccccc3[nH]2)CC1 (stereo not given) | ? | 0% | ? | 68* | . | 37*
O=C(O)c1ccc(/C=C2\COc3ccccc3C2=O)cc1 | -34% | 2% | 31% | 63 | -21% | 22*
CC(C)CC(N)C(=O)OCc1ccc([N+](=O)[O-])cc1 (stereo not given) | 15% | 0% | 2% | -14 | -1% | -3
CC(=O)c1ccc(-c2ccc(C(=O)NCC3CCCO3)o2)cc1 (stereo not given) | -13% | . | -29% | . | . | .
CCOc1ccc(-c2nnc(SCC(=O)N3CCCC3)o2)cc1 | -3% | 2% | 13% | 2 | 15% | -1
O=C(N/N=C1/C[C@@H](O)[C@@H](O)[C@@H]2[C@H]3C(=O)N(c4ccc(F)cc4F)C(=O)[C@@H]3CC[C@H]12)OCc1ccccc1 | . | 3%[12.9 µM] | . | . | . | .
Cc1ccc(S(=O)(=O)NC(=O)NC2CCCCCCC2)cc1 | 4% | . | -14% | . | . | .
Cc1cnc(CNc2nc(-c3c(C)noc3C)nc3ccccc23)cn1 | . | -9% | . | . | . | .
Cc1nc(CS(=O)(=O)c2ccccn2)sc1C(=O)NNC(=O)c1ccccc1 | 6% | -1% | 19% | 17 | 2% | -2
SMILES | Pf growth 48h | Giardia FBPA inh | Pf growth 96h | Shiga inhibitor | NS1 inh | Cycloheximide cs
Cc1ccc2nc(NC(=O)C3=NN(c4ccccc4)C(=O)CC3)sc2c1 | 31% | -6% | -21% | 31 | 25% | 8
COc1ccc(NS(=O)(=O)c2cc(NC(=O)C3CC3)ccc2N2CCOCC2)cc1 | ? | -3% | -25% | 8 | . | -2
CCN1C(=O)[C@H]2[C@@H](c3ccc(-c4ccc(Cl)c(Cl)c4)c(OC)c3)N[C@@](Cc3ccccc3)(C(=O)OC)[C@H]2C1=O | 2.9µM* | . | 3.7µM* | . | . | .
O=C(CCc1c[nH]c2ccccc12)NCCc1ccc2c(c1)OCCO2 | ? | . | -17% | 84* | -3% | 17
CC1(C)Cn2c(nc(=O)c3c2NCN(CCc2ccccc2)C3)S1 | 12% | -8% | ? | -12 | . | -3
Cc1ccccc1OCCCn1c(CO)nc2ccccc21 | 0% | -12% | ? | 71* | . | 18*
CC1CCCCN1C(=O)C1CCN(c2nc(-c3ccccc3)nc3c2CCC3)CC1 (stereo not given) | 7.4µM* | -8% | ? | 5 | -1% | 4
CC(C)CNc1nc(N)[nH]c(=O)c1NC=O | . | . | . | . | -1% | .
COc1cc(C(=O)NNC(=O)c2ccccc2OCc2c(C)noc2C)cc(OC)c1OC | ? | . | 20% | . | . | .
Cc1cc2ncc(-c3cccs3)nc2cc1C | 142% | 6% | 494% | 101* | -7% | 51*
C[C@@H]1c2ccccc2CN1CC1=NCCN1 | . | -29% | . | . | . | .
CCCS(=O)(=O)c1ccc(COC(=O)Cc2ccc([N+](=O)[O-])cc2)cc1 | -28% | 16% | 2.9µM* | . | 22% | 2
CC(=O)N1CCc2cc(S(=O)(=O)CCC(=O)Nc3cc(C)cc(C)c3)ccc21 | -7% | -7% | -15% | -11 | 1% | -8
CC(/C=C/c1ccccc1)=N\NC(=O)c1ccc2c(c1)OCCO2 | -2% | 3% | ? | 48* | -17% | 50*
COc1ccc(OC)c2c(C)cc(N3CCN(C(=O)c4ccc(F)cc4)CC3)nc12 | ? | ? | 38% | 25 | -56% | -3
O=C(c1ccc([N+](=O)[O-])o1)N1CCOCC1 | ? | -10% | 3.3µM* | -3 | . | 10
Cc1ccc(NS(=O)(=O)c2ccc(C(=O)N3CCCC(C(F)(F)F)C3)cc2)cc1 (stereo not given) | ? | . | 14% | . | . | .
Cc1ccccc1SCC(=O)OCC(=O)Nc1sccc1C(N)=O | -4% | -24% | -19% | -4 | -40% | 6
CC(=O)Nc1ccc(S(=O)(=O)Oc2cccc(N3C(=O)C4CCCCC4C3=O)c2)cc1 (stereo not given) | 13µM* | -1% | 89% | -11 | -5% | 2
CCOC(=O)C(C(=O)Nc1cccc(C)n1)C1CCCCC1 (stereo not given) | . | 8% | . | -5 | -4% | -2
CCOC(=O)c1cn(CC)c2cc(N3CCN(C)CC3)c(F)cc2c1=O | 12µM* | 15% | ? | -6 | 4% | -4
N=C1SC(c2ccccc2)C(=O)N1c1ncc(Cc2ccccc2)s1 (stereo not given) | ? | 20% | ? | 56* | 15% | 18*
CCOC(=O)CCN1C(=O)[C@H]2[C@H]3[C@H](O)[C@H](O)C/C(=N/NC(=O)OCc4ccc(OC)cc4)[C@H]3CC[C@@H]2C1=O | . | 4%[12.9 µM] | . | . | . | .
COc1cccc(/C=N/n2c(N)nc3ccccc32)c1OC | ? | -9% | . | 37 | -56% | 25*
CCc1ccc(-c2nc(SCC(=O)N3CCOCC3)n[nH]2)cc1 | 86% | 8% | 84% | 29* | . | 11*
O=C(COc1c(Cl)cc(Cl)cc1Cl)c1ccc(Cl)cc1 | 0% | 9% | 12µM* | -10 | 4% | -1
